# Data reported in PubChem BioAssay AID624171 (National Center for Advancing Translational Sciences (NCATS), 2012).
# Among all 410,000 compounds or so, about 1,200 (0.29%) were called active. Not shown: some 2% with an inconclusive outcome. This excerpt belongs to a sample that is enriched for actives. Values without a mark were called inactive. The call rests on the fitted dose curve; in most records, active means well fitted activation curve with a large enough effect; inconclusive means small, poorly fitted or top-dose-only effect; inactive means flat fitted curve, though single readings scatter.
# Assay: qHTS of Nrf2 Activators; further: nearly all actives have a fitted effect of over 65% in size; on activation: % of control where 0% means no effect
# Conditions: AREc32 ARE-luciferase reporter (MCF7-derived line), luminescence, 24 h; series mostly up to 46.1 µM; activation: at the top concentration
# Procedure, shortened: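 Cells of the AREc32 ARE-luciferase line are plated in OPTI-MEM containing 5% FBS and left overnight at 37 deg C. Compounds are pinned in, incubation continues 24 hr, and firefly luciferase signal is then measured.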
# Potency means the concentration at half of the fitted maximal effect.
SMILES,activation,Potency
CCc1cccc(NC(=O)COC(=O)c2cc(=O)c3ccccc3o2)c1,–,14.1 µM (active)
O=C1/C(=C\c2ccc(O)cc2)CCC1CNc1ccc(Cl)cc1 (stereo unspecified),–,11.2 µM (active)
CC(C)n1c(O)c(N=Nc2ccccn2)c2ccccc21,–,12.6 µM (active)
COC(=O)c1ccc2nc(-c3ccc(Cl)cc3)c(Cc3cccc(F)c3)n2c1,0.65%,–
COc1cccc(C(=O)NCC(=O)OCc2cc(=O)n3ccsc3n2)c1,0.717%,–
CCCc1nc2c3ccccc3ccn2c1Cc1ccccc1C(F)(F)F,10.7%,–
Cc1cc(NS(=O)(=O)c2ccc(NC(=O)c3ccccc3C)cc2)nc(C)n1,-0.564%,–
COCc1c(C(=O)OCC(=O)Nc2ccc(OC(F)F)cc2)oc2ccccc12,-0.783%,–
O=C(CN1C(=O)COc2ccc(S(=O)(=O)N3CCOCC3)cc21)N1CCN(c2cccc(Cl)c2)CC1,-1.02%,–
CN(C(=O)c1ccccc1)c1nccnc1C#N,-0.11%,–
COc1ccc(Br)cc1CN(C)CC(=O)Nc1cc([N+](=O)[O-])ccc1OC,0.584%,–
O=C1OC(OC(=O)c2ccccc2Br)C(N2CCOCC2)=C1Cl (stereo unspecified),5.07%,–
CCCS(=O)(=O)c1c(Nc2ccccc2C)sc(C(=O)c2ccccc2)c1N,-0.703%,–
COc1ccc(NC(=O)c2ccc3nc(C(C)C)oc3c2)cc1OC,9.79%,–
CC1CCCCN1Cc1c(O)ccc2c(=O)c(-c3cccc(Cl)c3)c(C(F)(F)F)oc12 (stereo unspecified),2.18%,–
COc1ccccc1CNC(=O)CCCCn1c(=O)c2ccccc2n(CC(=O)Nc2cc(Cl)ccc2C)c1=O,-0.0006%,–
O=C(COC(=O)/C=C/c1nc2ccccc2s1)Nc1ccccc1Oc1ccccc1,13.2%,–
Cc1csc(NC(=O)Nc2ccccc2[N+](=O)[O-])n1,–,4.47 µM (active)
CCC(CC)c1nnc(NC(=O)C2CCN(C(=O)c3ccco3)CC2)s1,4.71%,–
Cc1nnc(NC(=O)/C=C/c2ccco2)s1,–,3.55 µM (active)
Cn1c(=O)c2c(n3c4ccccc4nc13)NC(=O)CC2c1cccc(Cl)c1 (stereo unspecified),1.12%,–

SMILES,activation,Potency
O=S(=O)(c1ccc(F)cc1)N1CCN(Cc2ccccc2C(F)(F)F)CC1,-0.452%,–
CCNC(=O)c1cc2n(n1)CCCN(Cc1ccc(C)cc1)C2=O,-0.449%,–
Cc1n[nH]c(=O)n1-c1ccc(Oc2ccccc2)cc1,-0.567%,–
CCCOc1ccc(-c2cccc(NS(=O)(=O)c3ccccc3)c2)nn1,5.26%,–
CN(C(=O)c1ccc2c(c1)N(Cc1cccc(Cl)c1)C(=O)c1ccccc1S2=O)C1CCCCC1 (stereo unspecified),-0.856%,–
CCOc1ccccc1C(=O)NC1(C(F)(F)F)C(=O)Nc2c1c(=O)[nH]c(=O)n2-c1ccc(F)cc1 (stereo unspecified),-0.547%,–
CCCNC(=O)C1CCC(Cn2c(=O)c3sccc3n(Cc3ccccc3F)c2=O)CC1 (stereo unspecified),-0.818%,–
COc1ccc(-n2ccnc(NCCc3ccc(Cl)cc3)c2=O)cc1OC,3.86%,–
CCOC(=O)c1ccc(N2C(=O)c3[nH]nc(-c4ccccc4)c3C2c2ccc(C(C)C)cc2)cc1 (stereo unspecified),-0.391%,–
Cc1cccc(NC(=O)CSc2nnc(CNC(=O)c3cccc(C)c3)n2-c2ccccc2)c1,-0.11%,–
C=CCSc1nnc2c(n1)-c1cccc3cccc-2c13,–,12.6 µM (active)
COc1ccc(/C=C/C(=O)c2cc(Br)ccc(=O)c2O)cc1,–,12.6 µM (active)
CC(C)c1ccc(NC(=O)C2CCN(c3nc(-c4ccc(C(C)C)cc4)no3)CC2)cc1,-5.01%,–
O=C(Nc1nnc(S(=O)(=O)N2CCCc3ccccc32)s1)c1cccc(F)c1,7.1%,–
Cc1ccc2cccc(NC(=O)c3cccc4ccccc34)c2n1,4.65%,–
COc1ccc2c(Cl)c(-c3nnco3)sc2c1,2.03%,–
COc1ccc(CCNC(=O)CCCn2c(=O)c3ccccc3n(Cc3ccc(F)cc3Cl)c2=O)cc1OC,-0.204%,–
COc1ccc(NC(=O)c2sc3nc(-c4cc5cccc(OC)c5oc4=O)[nH]c(=O)c3c2C)cc1,-0.615%,–
Cc1ccccc1OCC(=O)Nc1c(C(=O)Nc2ccccc2F)oc2ccccc12,-0.295%,–
COC(=O)Cn1c(O)c(N=NC(=O)OC)c2ccccc21,4.09%,–
Cc1ccccc1C(=O)OC1OC(=O)C(Cl)=C1Nc1ccccc1 (stereo unspecified),–,15.8 µM (active)

SMILES,activation,Potency
COc1ccc(Oc2c(Cl)cnn(-c3ccccc3)c2=O)cc1,–,12.6 µM (active)
CCOc1ccc(-n2c(SCC(=O)NCc3ccccc3)nc3n[nH]c(C)c3c2=N)cc1,5.99%,–
Cc1ccc(Cn2c(CCCNC(=O)C3CCCCC3)nc3ccccc32)cc1,6.06%,–
Fc1ccc(CSc2nc(NCc3ccccc3)c3ccccc3n2)cc1,6.47%,–
CCOc1ccc(CCNC(=O)c2ccc3c(c2)sc2nc(-c4ccc(F)cc4)cn23)cc1OCC,3.06%,–
CCn1nc(NC(=O)c2ccco2)c2cc3ccc(C)cc3nc21,3.83%,–
Cc1ccccc1NC(=O)c1cnn(-c2ccccc2)c1NC(=O)c1ccco1,0.175%,–
COc1ccc(S(=O)(=O)c2c(Nc3cccc(Cl)c3)sc(C(=O)c3ccccc3)c2N)cc1,5.95%,–
Fc1ccc(CSc2nnc(-c3cc4c(s3)-c3ccccc3CC4)o2)cc1,4.69%,–
CCOc1cccc(/C=C/c2ccc3ccccc3n2)c1OC(C)=O,-0.0343%,–
COc1ccc(NC(=O)CCc2nnc3n(CC(C)C)c(=O)c4ccccc4n23)cc1OC,0.545%,–
COc1ccccc1N1CCN(S(=O)(=O)CCNC(=O)COc2ccc(F)cc2)CC1,2.57%,–
CCCN1CCc2nc(N3CCN(C)CC3)ncc2C1,-0.347%,–
Cc1ccc(NC(=O)CN2C(=O)C(c3ccc(F)cc3)=NC23CCCCCC3)c(C)c1,-0.548%,–
O=C1/C(=C/c2cccs2)CCc2ccccc21,–,11.2 µM (active)
O=C(OCC#CCSc1nnc(-c2ccncc2)o1)c1sc2ccccc2c1Cl,0.724%,–
CC(C)c1cc(NCc2ccccn2)n2c(nc3ccccc32)c1C#N,-0.266%,–
COc1ccc(N2C(=O)CC(N3CCC(C(N)=O)CC3)C2=O)cc1 (stereo unspecified),2.6%,–
O=C(c1ccncc1)N1CCN(S(=O)(=O)c2cccc([N+](=O)[O-])c2)CC1,2.53%,–
